Experiment in all cases: PBM; 200 nM protein, PBS
Conditions in all cases: dsDNA, one strand shown

The target of assay [1] is T1, SIX6 (Homo sapiens, UniProt O95475 114-200, T165P).
T1 sequence: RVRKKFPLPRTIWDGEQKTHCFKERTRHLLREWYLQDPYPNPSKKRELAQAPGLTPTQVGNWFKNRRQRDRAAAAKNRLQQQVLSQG

Assay [2] has as its target T2, SIX6 (Homo sapiens, UniProt O95475 114-200, H141N).
T2 sequence: T1 sequence with H28N, P52T

The target in assay [3] is T3, SIX6 (Homo sapiens, UniProt O95475 114-200, T165A).
T3 sequence: T1 sequence with P52A

Assay [4] deals with PRRX1 (Homo sapiens, UniProt P54821 80-166, F113S).
Assay [5] has as its target PRRX1 (Homo sapiens, UniProt P54821 80-166).
Assay [6] addresses T4, VENTX (Homo sapiens, UniProt O95231 78-163, Y115F).
T4 sequence: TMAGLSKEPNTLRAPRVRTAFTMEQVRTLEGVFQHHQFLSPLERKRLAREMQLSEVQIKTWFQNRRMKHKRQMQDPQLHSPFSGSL

Assay [7] addresses HOXB6 (Homo sapiens, UniProt P17509 132-218, K202E).
In assay [8] the target is HOXA4 (Homo sapiens, UniProt Q00056 201-287, R217L).
Assay [9] concerns the target HOXB6 (Homo sapiens, UniProt P17509 132-218).
Assay [10] concerns the target HOXA2 (Homo sapiens, UniProt O43364 129-215, R185T).
Assay [11] has as its target MSX2 (Homo sapiens, UniProt P35548 130-214, R199I).
Assay [12] has as its target HOXA2 (Homo sapiens, UniProt O43364 129-215, R185K).
In assay [13] the target is ALX3 (Homo sapiens, UniProt O95076 139-225, N203Q).
Assay [14] deals with ALX3 (Homo sapiens, UniProt O95076 139-225).
For assay [15], the target named is ALX3 (Homo sapiens, UniProt O95076 139-225, N203S).
Assay [16] has as its target T5, SIX6 (Homo sapiens, UniProt O95475 114-200, L167M).
T5 sequence: T1 sequence with P52T, L54M

Assay [17] concerns the target T6, PAX4 (Homo sapiens, UniProt O43316 9-242).
T6 sequence: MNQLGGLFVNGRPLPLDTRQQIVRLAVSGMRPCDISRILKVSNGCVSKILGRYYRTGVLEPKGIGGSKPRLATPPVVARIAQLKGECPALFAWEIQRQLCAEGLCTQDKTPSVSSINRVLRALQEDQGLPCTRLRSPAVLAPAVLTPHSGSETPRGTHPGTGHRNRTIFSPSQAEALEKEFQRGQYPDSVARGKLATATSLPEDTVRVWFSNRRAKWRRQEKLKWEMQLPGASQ

Assay [18] addresses T7, SIX6 (Homo sapiens, UniProt O95475 114-200, T139Q).
T7 sequence: T1 sequence with T26Q, P52T

For assay [19], the target named is PITX2 (Homo sapiens, UniProt Q99697 72-157).
Assay [20] deals with T8, PAX4 (Homo sapiens, UniProt O43316 9-242, F177V).
T8 sequence: T6 sequence with F169V

Assay [21] addresses T9, PAX4 (Homo sapiens, UniProt O43316 9-242, F177Y).
T9 sequence: T6 sequence with F169Y

The target in assay [22] is T10, PAX4 (Homo sapiens, UniProt O43316 9-242, R227W).
T10 sequence: T6 sequence with R219W

Residue numbers refer to the chain shown, from its start.

ALX3 (Homo sapiens, UniProt O95076 139-225, N203S), sequence (O95076 139-225 N203S): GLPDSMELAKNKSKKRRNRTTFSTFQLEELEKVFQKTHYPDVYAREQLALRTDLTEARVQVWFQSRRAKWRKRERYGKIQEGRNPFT
ALX3 (Homo sapiens, UniProt O95076 139-225), sequence (O95076 139-225): as the sequence (O95076 139-225 N203S) above, with S65N counted along it
ALX3 (Homo sapiens, UniProt O95076 139-225, N203Q), sequence (O95076 139-225 N203Q): as the sequence (O95076 139-225 N203S) above, with S65Q counted along it
HOXA4, sequence (Q00056 201-287 R217L): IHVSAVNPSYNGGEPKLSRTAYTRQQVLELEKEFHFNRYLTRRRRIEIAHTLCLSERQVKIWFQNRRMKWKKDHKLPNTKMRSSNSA
MSX2, sequence (P35548 130-214 R199I): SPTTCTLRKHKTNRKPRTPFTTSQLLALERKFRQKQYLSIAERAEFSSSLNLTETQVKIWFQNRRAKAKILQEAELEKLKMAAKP
PRRX1 (Homo sapiens, UniProt P54821 80-166, F113S), sequence (P54821 80-166 F113S): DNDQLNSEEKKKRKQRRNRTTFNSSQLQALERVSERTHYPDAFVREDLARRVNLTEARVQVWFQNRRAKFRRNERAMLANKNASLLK
HOXB6 (Homo sapiens, UniProt P17509 132-218), sequence (P17509 132-218): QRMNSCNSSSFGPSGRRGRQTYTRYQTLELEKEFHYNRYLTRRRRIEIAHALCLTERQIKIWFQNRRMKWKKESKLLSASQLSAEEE
HOXA2 (Homo sapiens, UniProt O43364 129-215, R185K), sequence (O43364 129-215 R185K): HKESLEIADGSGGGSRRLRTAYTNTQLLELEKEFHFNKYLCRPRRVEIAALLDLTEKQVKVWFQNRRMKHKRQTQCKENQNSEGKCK
PRRX1 (Homo sapiens, UniProt P54821 80-166), sequence (P54821 80-166): as the sequence (P54821 80-166 F113S) above, with S34F counted along it
HOXA2 (Homo sapiens, UniProt O43364 129-215, R185T), sequence (O43364 129-215 R185T): as the sequence (O43364 129-215 R185K) above, with K57T counted along it
HOXB6 (Homo sapiens, UniProt P17509 132-218, K202E), sequence (P17509 132-218 K202E): as the sequence (P17509 132-218) above, with K71E counted along it

Turning to GGATCCCC, the binding signal in assay [1] is 9.23 upbm affinity estimate (log intensity, higher = more binding, comparable within an allelic series).

CGTGATCC: in [1], the binding signal is 9.16 upbm affinity estimate (log intensity, higher = more binding, comparable within an allelic series).

GACGATCC: the binding signal in assay [1] was 9.26 upbm affinity estimate (log intensity, higher = more binding, comparable within an allelic series).

In the case of AGGGATCG, the binding signal in [1] was 9.2 upbm affinity estimate (log intensity, higher = more binding, comparable within an allelic series).

In the case of CCGGATCG, the binding signal in assay [1] was 9.19 upbm affinity estimate (log intensity, higher = more binding, comparable within an allelic series).

As for CTGGATCC, the binding signal in [1] was 9.18 upbm affinity estimate (log intensity, higher = more binding, comparable within an allelic series).

In the case of CTGATACA, the binding signal in assay [2] was 11 upbm affinity estimate (log intensity, higher = more binding, comparable within an allelic series); in assay [3], 11 upbm affinity estimate (log intensity, higher = more binding, comparable within an allelic series).

Regarding GACGACGC, the binding signal in [4] is 9.47 upbm affinity estimate (log intensity, higher = more binding, comparable within an allelic series); in assay [5] it was 9.16 upbm affinity estimate (log intensity, higher = more binding, comparable within an allelic series).

Consider GGGGATAC, for which the binding signal in assay [1] is 9.17 upbm affinity estimate (log intensity, higher = more binding, comparable within an allelic series).

Regarding CGATACCG, in assay [1], the binding signal was 9.14 upbm affinity estimate (log intensity, higher = more binding, comparable within an allelic series).

Take CCGGATCA: the binding signal in [1] is 9.33 upbm affinity estimate (log intensity, higher = more binding, comparable within an allelic series).

With AGATCCGC, the binding signal in assay [1] was 9.23 upbm affinity estimate (log intensity, higher = more binding, comparable within an allelic series).

As to CCTGGATC, the binding signal in [1] was 9.18 upbm affinity estimate (log intensity, higher = more binding, comparable within an allelic series).

As for CCGATTTA, the binding signal in assay [6] was 9.97 upbm affinity estimate (log intensity, higher = more binding, comparable within an allelic series).

With GGGATACC, the binding signal in [1] was 9.29 upbm affinity estimate (log intensity, higher = more binding, comparable within an allelic series).

Consider AATCGATT, for which the binding signal in [6] is 10.7 upbm affinity estimate (log intensity, higher = more binding, comparable within an allelic series); in [7], 9.7 upbm affinity estimate (log intensity, higher = more binding, comparable within an allelic series); in assay [8], 12 upbm affinity estimate (log intensity, higher = more binding, comparable within an allelic series); in assay [9], 11 upbm affinity estimate (log intensity, higher = more binding, comparable within an allelic series).

On to GGATCGGA, for which, in [1], the binding signal is 9.23 upbm affinity estimate (log intensity, higher = more binding, comparable within an allelic series).

Consider CAGGATCA, for which the binding signal in assay [1] is 9.29 upbm affinity estimate (log intensity, higher = more binding, comparable within an allelic series).

As for CTAATCAC, the binding signal in [6] is 11.7 upbm affinity estimate (log intensity, higher = more binding, comparable within an allelic series); in assay [10] it was 12.7 upbm affinity estimate (log intensity, higher = more binding, comparable within an allelic series); in [11], 11.1 upbm affinity estimate (log intensity, higher = more binding, comparable within an allelic series); in assay [12] it was 13.3 upbm affinity estimate (log intensity, higher = more binding, comparable within an allelic series).

Turning to GGGATCCA, the binding signal in assay [1] is 9.27 upbm affinity estimate (log intensity, higher = more binding, comparable within an allelic series).

For the sequence AATCGGTC, in assay [6], the binding signal is 10.1 upbm affinity estimate (log intensity, higher = more binding, comparable within an allelic series).

For the sequence GCTATCAC, the binding signal in assay [1] is 9.24 upbm affinity estimate (log intensity, higher = more binding, comparable within an allelic series).

AAATGGGT: the binding signal in assay [6] was 10.2 upbm affinity estimate (log intensity, higher = more binding, comparable within an allelic series); in assay [13] it was 8.27 upbm affinity estimate (log intensity, higher = more binding, comparable within an allelic series); in assay [14], 9.3 upbm affinity estimate (log intensity, higher = more binding, comparable within an allelic series); in assay [15] it was 8.31 upbm affinity estimate (log intensity, higher = more binding, comparable within an allelic series).

Regarding GGGGATCA, the binding signal in assay [1] is 9.12 upbm affinity estimate (log intensity, higher = more binding, comparable within an allelic series).

Consider GATACGCC, for which, in assay [1], the binding signal is 9.27 upbm affinity estimate (log intensity, higher = more binding, comparable within an allelic series).

On to CCGATACC, for which the binding signal is 9.05 upbm affinity estimate (log intensity, higher = more binding, comparable within an allelic series) in [1] and 10 upbm affinity estimate (log intensity, higher = more binding, comparable within an allelic series) in assay [16].

ATCGATCA: the binding signal in assay [6] is 9.96 upbm affinity estimate (log intensity, higher = more binding, comparable within an allelic series).

Take ATTTTTAC: the binding signal in assay [17] is 10.5 upbm affinity estimate (log intensity, higher = more binding, comparable within an allelic series).

On to CGGATCGC, for which the binding signal in [1] is 9.17 upbm affinity estimate (log intensity, higher = more binding, comparable within an allelic series).

Consider ACCGATCA, for which the binding signal in [6] is 9.96 upbm affinity estimate (log intensity, higher = more binding, comparable within an allelic series).

For TCTTATCA, the binding signal in [17] is 10.6 upbm affinity estimate (log intensity, higher = more binding, comparable within an allelic series); in [13] it was 8.33 upbm affinity estimate (log intensity, higher = more binding, comparable within an allelic series); in assay [14], 9.29 upbm affinity estimate (log intensity, higher = more binding, comparable within an allelic series); in assay [15], 8.36 upbm affinity estimate (log intensity, higher = more binding, comparable within an allelic series).

With GGATCCAC, the binding signal in [1] was 9.18 upbm affinity estimate (log intensity, higher = more binding, comparable within an allelic series).

For GGGATCAC, the binding signal in assay [1] is 9.32 upbm affinity estimate (log intensity, higher = more binding, comparable within an allelic series); in assay [18] it was 11.1 upbm affinity estimate (log intensity, higher = more binding, comparable within an allelic series).

With GATATGGC, in [1], the binding signal is 9.27 upbm affinity estimate (log intensity, higher = more binding, comparable within an allelic series).

With GATTTTCA, in assay [17], the binding signal is 10.7 upbm affinity estimate (log intensity, higher = more binding, comparable within an allelic series).

For the sequence TCTGATCA, the binding signal in assay [17] is 10.5 upbm affinity estimate (log intensity, higher = more binding, comparable within an allelic series); in assay [19], 9.44 upbm affinity estimate (log intensity, higher = more binding, comparable within an allelic series); in assay [20], 9.89 upbm affinity estimate (log intensity, higher = more binding, comparable within an allelic series); in assay [21], 9.94 upbm affinity estimate (log intensity, higher = more binding, comparable within an allelic series); in assay [22], 9.94 upbm affinity estimate (log intensity, higher = more binding, comparable within an allelic series).

For the sequence TAGTCACA, in [17], the binding signal was 10.1 upbm affinity estimate (log intensity, higher = more binding, comparable within an allelic series).

Consider CGCGGATC, for which the binding signal in assay [1] is 9.18 upbm affinity estimate (log intensity, higher = more binding, comparable within an allelic series).

CCCGATAC: the binding signal in [1] was 9.17 upbm affinity estimate (log intensity, higher = more binding, comparable within an allelic series).

Take CGATTAGA: the binding signal in assay [6] was 10.8 upbm affinity estimate (log intensity, higher = more binding, comparable within an allelic series).

Regarding GAGGGATC, in [1], the binding signal is 9.26 upbm affinity estimate (log intensity, higher = more binding, comparable within an allelic series).

As for AATCGTAT, the binding signal in assay [17] is 10.8 upbm affinity estimate (log intensity, higher = more binding, comparable within an allelic series); in assay [20], 10.3 upbm affinity estimate (log intensity, higher = more binding, comparable within an allelic series).

Turning to CGTGTAAA, the binding signal in [17] was 10.4 upbm affinity estimate (log intensity, higher = more binding, comparable within an allelic series).

ACCGGATC: the binding signal in [1] is 9.31 upbm affinity estimate (log intensity, higher = more binding, comparable within an allelic series).

As to ACGATCCG, the binding signal in assay [1] was 9.21 upbm affinity estimate (log intensity, higher = more binding, comparable within an allelic series); in assay [16] it was 9.98 upbm affinity estimate (log intensity, higher = more binding, comparable within an allelic series).

As to GATCCCCA, the binding signal in assay [1] was 9.34 upbm affinity estimate (log intensity, higher = more binding, comparable within an allelic series).

In the case of GTCGATTA, the binding signal in [6] was 10.9 upbm affinity estimate (log intensity, higher = more binding, comparable within an allelic series).

With CGGGTATC, the binding signal was 9.28 upbm affinity estimate (log intensity, higher = more binding, comparable within an allelic series) in assay [1] and 11.1 upbm affinity estimate (log intensity, higher = more binding, comparable within an allelic series) in assay [18].

These data come from publication PMC11006913.
